hgDAF-12 ag: hgDAF-12 agonism, primary luciferase screen. HEK293 GAL4-hgDAF12 UAS-luciferase reporter, agonist luminescence; normalized to butyrate control. activation, % at 6.8 µM. hit rate 1.8% among 370,000;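 active means activation above a cutoff set at the mean of all screened compounds plus 3 SD, cut at about 10% in these data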;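 further: 0% = DMSO wells and 100% = sodium butyrate wells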
AHR act: activates the human aryl hydrocarbon receptor; activation, % at 5 µM; hit rate 2.5% among 320,000; P35869; AHR-responsive luciferase reporter cells, luminescence; in the data active means activation above about 47%;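 further: 0% = vehicle wells and 100% = reference agonist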
ssDAF-12 act: S. stercoralis DAF-12 activation, primary screen; hit rate 1% among 370,000; activation, % at 6.8 µM; HEK293 ssDAF-12/GRIP1 lit1-tk-luc reporter, luminescence; % of 3 µM dafachronic acid response;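 active means activation above the mean over all tested compounds plus 3 SD, cut at about 0.9% in these data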;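 further: 0% = DMSO-only wells and 100% = 3 µM delta7-dafachronic acid wells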
DAX1 inh-1: inhibits human nuclear receptor DAX1. inhibition, % at 6.75 µM. HEK293 Gal4-DAX1 luciferase reporter, luminescence. hit rate 0.99% among 340,000;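 active means inhibition above the mean over all tested compounds plus 3 SD, cut at about 4.2% in these data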;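 further: 0% = DAX1-transfected cells with DMSO and 100% = empty-vector control cells with DMSO; inhibition shows as a rise in luminescence from relieved DAX1 repression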
hcDAF-12 act: H. contortus DAF-12 activation, primary screen. HEK293 hcDAF-12 lit1-tk-luc reporter, luminescence; 0% DMSO, 100% Δ7-dafachronic acid. activation, % at 6.8 µM. AID 652067. hit rate 1.4% among 370,000;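 active means activation above the mean of all tested compounds plus 3 SD, cut at about 5.5% in these data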;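 further: 100% = response to 3 µM Δ7-dafachronic acid high control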
DAX1 inh-2: inhibitors of DAX1 repression of SF-1 activated StAR promoter. HEK293T StAR-luciferase reporter, SF-1/DAX-1 repression relief. inhibition, % at 6.8 µM. hit rate 1.1% among 370,000;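 active means inhibition above the mean over all tested compounds plus 3 SD, cut at about 3.6% in these data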;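 further: 0% = DAX-1 cells with DMSO and 100% = cells lacking DAX-1 with DMSO; higher inhibition means more luminescence from relief of DAX-1 repression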
LXR ag: counter-screen for hcDAF-12 agonists: agonists of human LXR-beta. shares compounds with hcDAF-12 act. HEK293 Gal4-LXR tk-luc reporter, luminescence, 24 h; normalized: DMSO 0%, positive control 100%. activation, % at 6.8 µM. AID 743027. 3,400 tested, under 10 active;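 active means mean percent activation of the reporter above a cutoff set as the average over tested compounds plus their standard deviation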
Target sequence (P55055 whole entry, looked up, the tested form may be a part): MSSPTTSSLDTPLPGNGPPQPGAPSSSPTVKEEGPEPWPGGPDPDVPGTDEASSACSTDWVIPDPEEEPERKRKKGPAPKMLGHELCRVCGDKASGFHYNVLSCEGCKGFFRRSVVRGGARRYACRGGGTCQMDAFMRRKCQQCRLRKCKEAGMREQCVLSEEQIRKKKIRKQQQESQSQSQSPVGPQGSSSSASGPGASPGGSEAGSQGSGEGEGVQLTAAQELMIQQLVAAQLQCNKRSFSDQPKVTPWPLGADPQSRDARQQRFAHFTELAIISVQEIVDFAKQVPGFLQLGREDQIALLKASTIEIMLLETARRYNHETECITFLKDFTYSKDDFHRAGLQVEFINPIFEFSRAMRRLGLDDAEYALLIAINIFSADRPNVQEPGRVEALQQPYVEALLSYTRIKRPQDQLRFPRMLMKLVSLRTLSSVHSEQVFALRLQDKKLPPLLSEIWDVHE
hcDAF12 ag: confirmation of H. contortus DAF-12 agonists; HEK293 hcDAF-12 lit1-tk-luc reporter, luminescence; % of Δ7-dafachronic acid response; activation, % at 6.8 µM; shares compounds with hcDAF-12 act; hit rate 61% among 3,400; AID 743032;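 active means mean activation across triplicate tests above the threshold derived from the earlier primary screen, cut at about 5.5% in these data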;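 further: 0% = DMSO only wells and 100% = 3 µM Δ7-dafachronic acid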
* marks the source's active call; other numbers are inactive results; . = not tested or not shown. Rows were chosen to be rich in hits. Some 5.7% of all compounds tested hit in one or more screens of this group.

SMILES	hgDAF-12 ag	AHR act	ssDAF-12 act	DAX1 inh-1	hcDAF-12 act	DAX1 inh-2	LXR ag	hcDAF12 ag
Cc1nc2ccc(N=NC3=C(O)CC(C)(C)CC3=O)cc2s1	12*	18	1.6*	1	8.0*	1	2	7.5*
CC(=O)c1ccc(OCc2cc(=O)n3ccsc3n2)cc1	9	1	-1	4	9.8*	1	0	3
Cc1nn(-c2ccc(Br)cc2)c(=O)c2ccccc12	11*	57*	1.7*	2	11*	1	1	11*
COc1ccc(CNC(=O)NCCc2c[nH]c3ccccc23)cc1	1	.	-2	1	-2	0	.	.
CC(C)NC(=O)c1ccc2c(=O)n(Cc3ccco3)c(=S)[nH]c2c1	4	36	0	0	5	0	.	.
COc1ccc2c(c1OC)C(=O)N1C(C(=O)O)Cc3c([nH]c4ccccc34)C21 (configuration not stated)	3	37	1	2	8.8*	1	0	3
Cc1ccc(C(=O)Nc2nc3ccccc3n2CCN2CCCC2)cc1	14*	47*	2.7*	1	9.1*	4.3*	1	8.5*
S=C(NCc1ccco1)Nc1ccc(Cl)cc1Cl	6	1	-1	0	0	0	.	.
Cc1c(-n2c(SC(C)C(=O)NC(N)=O)nc3ccccc3c2=O)c(=O)n(-c2ccccc2)n1C (configuration not stated)	2	2	-2	0	0	1	.	.
Cc1cccc(CSCCNC(=O)CN(c2cc(C)cc(C)c2)S(C)(=O)=O)c1	-4	1	-2	-1	-3	0	.	.
CCC[C@H]1CN(c2ccccc2)C(=O)[C@@H]1CC(=O)Nc1ccc(OC)cc1	-5	.	-2	2	-2	-1	.	.
O=C(/C=C1\C(=O)Nc2ccccc21)/C=C1\C(=O)Nc2ccccc21	2	.	0	-1	11*	0	0	3
Cn1c(CC(=O)Nc2ccccc2F)nnc1SCC(=O)NC1=NCCS1	1	-1	-1	0	1	0	.	.
Cc1cc(C)cc(N2Cc3ccccc3C2)c1	-3	6	-1	0	0	1	.	.
CCOC(=O)C(=O)N(C)c1c(CC)nc2c(OCc3cccc(Cl)c3)cccn12	1	.	-1	.	0	0	.	.
Cn1c(=N)n(CC(=O)c2ccc(Br)cc2)c2ccccc21	17*	55*	4.4*	4.9*	23*	2	3	29*
COC(=O)c1sc(NC(=O)c2oc3ccccc3c2C)nc1C	8	12	1	0	8.2*	1	1	5
C[C@H](CO)N1C[C@H](C)[C@H](CN(C)Cc2cccc(F)c2)Oc2ncc(Br)cc2C1=O	0	.	-1	0	-1	-1	.	.
Cc1cc2ncc(-c3cccs3)nc2cc1C	18*	.	2.1*	-1	15*	3	3	18*
C=CC[C@@H](CC(=O)N(CCO)Cc1ccccc1)C(=O)N[C@H](COC(=O)[C@@H](CC=C)Cc1ccc(F)cc1)c1ccccc1	0	1	-1	0	7.6*	-1	0	1
O=C(NCCc1ccccc1)c1cccc(NC(=O)C2CCC2)c1	10	.	0	0	2	3	.	.
COc1ccccc1C(=O)Nc1nc2cc3c(cc2s1)OCCO3	.	11	.	1	.	.	.	.
CCN(C(=S)Nc1cc(S(=O)(=O)N2CCOCC2)ccc1Cl)c1cccc2ccccc12	0	5	1.2*	0	6.8*	-1	0	1
Cc1c(N=Cc2c(O)n(C3CCCCC3)c(=O)[nH]c2=O)c(=O)n(-c2ccccc2)n1C	0	1	-1	0	0	1	.	.
N#C/C(=C\c1c(Cl)cccc1Cl)c1nc2ccccc2o1	1	2	-1	0	6.6*	-1	0	0
SMILES	hgDAF-12 ag	AHR act	ssDAF-12 act	DAX1 inh-1	hcDAF-12 act	DAX1 inh-2	LXR ag	hcDAF12 ag
COc1ccc(S(=O)(=O)Nc2c(C(=O)O)[nH]c3ccccc23)cc1OC	6	55*	2.0*	0	7.9*	0	0	5
c1ccc(C2=NN(c3ccccc3)CC2)cc1	11*	28	1	4.3*	6.7*	2	0	4
COc1ccc(CCNc2nc3ccccc3n3nnnc23)cc1OC	7	54*	0	4	7.7*	-1	0	2
COC(=O)[C@]12C[C@H](CC(=O)NCC3CCCCC3)C(=O)N(CCc3ccc(OC)c(OC)c3)C1=C[C@H](COCc1ccccc1)O[C@@H]2C	1	.	-1	.	2	1	.	.
O=C(Nc1cccc(-c2csc(Nc3ccccc3)n2)c1)c1cc([N+](=O)[O-])cc(C(F)(F)F)c1	4	31	-1	1	0	1	.	.
O=c1c2ccccc2nc(-c2ccc(Cl)cc2Cl)n1O	-1	10	-2	0	-2	0	.	.
COc1cc(CCC(=O)N2CCN(c3ccc(N4CCOCC4)nn3)CC2)cc(OC)c1OC	.	3	.	.	.	.	.	.
CCOC(=O)c1c(C)oc2c1c1c(c3ccccc32)OCN(Cc2ccccn2)C1	6	5	1.2*	4	6.8*	2	1	8.5*
Cc1ccc([C@H]2C[C@@H](O)[C@H](n3cc(C4CC4)nn3)CN2CC2CCCCC2)cc1	-2	.	-2	1	-1	0	.	.
CCN1c2ccccc2NC2C1C(C(C)=O)C(=O)N2c1ccc(Cl)cc1 (configuration not stated)	-3	83*	0	0	8.8*	0	0	0
CCOc1ccc(CCNC(=O)CN2C(=O)NC3(CCCCCC3)C2=O)cc1OCC	-2	1	-1	0	-1	1	.	.
Cc1ccc(C(c2c(C)nn(-c3ccccc3)c2N)c2c(C)nn(-c3ccccc3)c2N)cc1	3	14	-1	-1	0	0	.	.
CCc1ccccc1NC(=O)C1CCCN(S(=O)(=O)c2c(C)noc2C)C1 (configuration not stated)	1	0	-1	-1	0	0	.	.
Cc1ccc2c(c1)COc1c3ccc(C(=O)NCCO)cc3nn1-2	7	-4	0	2	2	1	.	.
COc1ccc(CNS(=O)(=O)/C=C/c2ccc(F)cc2CNC(=O)OC(C)(C)C)cc1	-3	.	-2	.	-2	-2	.	.
O=C(C1=C(c2ccccc2)C(=O)c2ccccc2C1=O)c1ccccc1	-12	.	-3	-6	-5	-4	.	.
Cc1ccc(/C=N/Nc2cn[nH]c(=O)n2)o1	9	22	0	-1	3	2	.	.
Oc1ccc(-c2nccc(-c3cccs3)n2)cc1	14*	70*	1.0*	4.8*	12*	2	1	11*
O=C(N/N=C/c1c[nH]c2ccccc12)C1CC1c1ccccc1 (configuration not stated)	-2	27	-1	-1	9.2*	-2	0	1
N/C(=N\OC(=O)c1cccc(Cl)c1)c1ccccn1	10	70*	1	-5	13*	3.9*	1	8.2*

Screens deposited in PubChem BioAssay by The Scripps Research Institute Molecular Screening Center.
